ELG1 genotoxic = inducers of genotoxicity in HEK293T ELG1-luciferase cells. HEK293T ELG1-luciferase reporter, luminescence, 16 h. Potency, µM (doses to about 46 µM), hits mostly activators. 330,000 compounds, 1.3% hits; further: nearly all actives have a fitted effect of over 60% in size
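Reporter readout depends on ELG1 protein level, which increases with genetic stress. After 16 hr compound exposure at 37 °C, luciferase activity was quantified using ONE-Glo.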
FLuc modulator = counter-screen for miR-21 project: firefly luciferase inhibitors or activators | P08659 | purified FLuc, Km substrates, luminescence inhibition | Potency, µM (doses to about 57.5 µM), actives largely listed as inhibitors | 360,000 compounds, 6.9% hits; further: nearly all actives have a fitted effect of over 55% in size
Target sequence (P08659 whole entry, looked up): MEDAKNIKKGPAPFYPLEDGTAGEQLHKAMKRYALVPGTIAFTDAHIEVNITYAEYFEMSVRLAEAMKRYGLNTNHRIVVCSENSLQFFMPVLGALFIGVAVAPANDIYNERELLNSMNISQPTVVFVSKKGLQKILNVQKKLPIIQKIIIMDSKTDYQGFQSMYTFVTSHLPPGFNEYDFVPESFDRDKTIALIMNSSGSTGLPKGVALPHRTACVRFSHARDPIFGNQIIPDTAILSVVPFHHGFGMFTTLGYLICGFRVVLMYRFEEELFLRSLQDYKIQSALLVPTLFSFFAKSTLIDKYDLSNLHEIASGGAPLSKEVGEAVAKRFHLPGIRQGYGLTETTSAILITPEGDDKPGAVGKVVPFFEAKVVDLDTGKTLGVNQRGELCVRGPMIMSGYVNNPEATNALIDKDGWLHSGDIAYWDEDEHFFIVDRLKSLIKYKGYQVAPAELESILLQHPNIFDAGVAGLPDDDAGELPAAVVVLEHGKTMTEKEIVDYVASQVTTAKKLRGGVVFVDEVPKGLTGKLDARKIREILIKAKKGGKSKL
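Purified P. pyralis luciferase, 10 nM final, with Km-level 10 uM D-luciferin and 10 uM ATP in 50 mM Tris acetate pH 7.5, 10 mM Mg acetate, 0.01% Tween-20, 0.05% BSA; 6-point qHTS titration about 60 µM downward; luminescence read.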
Rab9 prom act = activators of Rab9 promoter; Potency, µM (series often up to 9.22 µM), actives largely listed as activators; Huh7 Rab9 promoter-luciferase reporter, luminescence, 24 h; 320,000 compounds, 2.8% hits; further: nearly all actives have a fitted effect of over 60% in size
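Luciferase signal after 10 min detection reagent at ambient indicates Rab9 promoter upregulation; stably transfected Huh7 cells were treated 24 h with compound in DMSO at 37 °C, 5% CO2.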
SMN2 splice enh = increases expression of the SMN2 splice variant. HEK293 SMN2-luciferase splicing reporter, luminescence, 30-36 h. 210,000 compounds, 2.8% hits. Potency, µM (series often up to 46.1 µM), actives largely listed as activators; further: nearly all actives have a fitted effect of over 55% in size
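qHTS luciferase splicing reporter: luminescence rises when SMN2 exon 7 is included in transfected HEK293 cells. Compound exposure lasted 30-36 h at 37C, with 4.5 mM final sodium butyrate as control, followed by a ONE-Glo read.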
NPC1 prom act = NPC1 promoter activation; Huh7 NPC1 promoter luciferase reporter, 24 h; Potency, µM (series often up to 9.22 µM), hits mostly activators; 320,000 compounds, 2.4% hits; AID 485313; further: nearly all actives have a fitted effect of over 60% in size
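Luciferase expression driven by the NPC1 promoter was measured in stably transfected Huh7 cells after a 24 h compound incubation, using a luciferase reagent and a luminescence read.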
Hits are given with their value; [ ] = dose if it differs, or a comment. In the library only some 7.4% were active in any assay of this set; here they are far more common. The call rests on the fitted dose curve; in most records, active means well fitted curve in the direction sought with a large enough effect; inconclusive means small, poorly fitted or top-dose-only effect, or another doubt; inactive means no such curve, though single readings can be large; an effect the other way counts as inactive or inconclusive.

For O=C(c1cc(-c2cccs2)nc2ccccc12)N1CCN(S(=O)(=O)c2ccccc2)CC1 the results were ELG1 genotoxic inactive, FLuc modulator inconclusive, Rab9 prom act inactive, SMN2 splice enh inactive and NPC1 prom act inactive.
For CCOc1ccccc1NC(=O)c1ccc2c(c1)C(=O)N(CC1CCCO1)C2=O (stereo unspecified) the results were ELG1 genotoxic inactive, FLuc modulator inactive, Rab9 prom act inactive and NPC1 prom act inactive.
`COC(=O)c1ccccc1NC(=O)c1cc(-c2ccco2)on1` gave ELG1 genotoxic inactive, FLuc modulator inactive, Rab9 prom act inconclusive and NPC1 prom act inactive.
Cc1nc2ccccc2nc1N1CCCC1 was read as ELG1 genotoxic inactive, FLuc modulator inconclusive, Rab9 prom act inactive, SMN2 splice enh inactive[9.22 µM] and NPC1 prom act inactive.
CC(C)(C)c1ccc(-c2nnc(SCCN3C(=O)c4ccccc4C3=O)o2)cc1 was read as ELG1 genotoxic inactive, FLuc modulator 15µM, Rab9 prom act inactive, SMN2 splice enh inactive and NPC1 prom act inactive.
For COc1cccc(C(=O)NCCSc2ccc(F)cc2)c1 the results were ELG1 genotoxic inactive, FLuc modulator 19µM, Rab9 prom act inconclusive, SMN2 splice enh 12.6µM and NPC1 prom act inconclusive.
`CC1Cc2cc(S(=O)(=O)NCc3ccc(N(C)C)cc3)ccc2N1C(=O)C1CCC1` (stereo unspecified) gave FLuc modulator inactive.
`COc1cccc(C(=O)Nc2ccc(-c3nnc(-c4ccco4)o3)cc2)c1` gave ELG1 genotoxic inactive, FLuc modulator inactive, Rab9 prom act inactive, SMN2 splice enh inactive and NPC1 prom act inactive.
Screening COc1ccc(S(=O)(=O)N(Cc2ccco2)Cc2cc3ccccc3[nH]c2=O)cc1 returned ELG1 genotoxic inactive, FLuc modulator inactive, Rab9 prom act inactive and NPC1 prom act inactive.
For CCOc1ccc(-n2c(=O)c3c(C)c(C)sc3n(Cc3cc(=O)n4cc(Cl)ccc4n3)c2=O)cc1 the results were FLuc modulator inactive and SMN2 splice enh inactive.
CCCCOc1ccc(C(=O)N/C(=C/C=C/c2ccccc2)C(=O)NC)cc1 was read as ELG1 genotoxic inactive, FLuc modulator 17µM, Rab9 prom act inactive, SMN2 splice enh inactive and NPC1 prom act inactive.
Screening COc1ccc(Cc2nc3ccc(C(=O)NCc4cc(Br)ccc4OC)cc3o2)cc1 returned FLuc modulator inactive.
O=C(Oc1ccc(Cl)cc1)c1ccc2nccnc2c1 was read as ELG1 genotoxic inactive, FLuc modulator 3.8µM, Rab9 prom act inactive, SMN2 splice enh inactive and NPC1 prom act inactive.
Screening O=C(NCc1ccccc1Cl)c1cc2ccccc2o1 returned FLuc modulator inconclusive and SMN2 splice enh inactive.
For COc1ccc(OC)c(S(=O)(=O)N/N=C\c2ccc3c(c2)OCO3)c1 the results were ELG1 genotoxic inconclusive, FLuc modulator 9.53µM, Rab9 prom act inactive and NPC1 prom act inactive.
For CCOc1ccc(CCNC(=O)COC(=O)c2nccnc2N)cc1OCC the results were ELG1 genotoxic inactive, FLuc modulator inactive, Rab9 prom act inactive and NPC1 prom act inactive.
CC(C)(C)OC(=O)N1CCC(c2c(C(=O)N3CCN(Cc4ccccc4)CC3)cnn2-c2cccc(Cl)c2)CC1 was read as FLuc modulator inactive.
`CC(Sc1nnc(NCc2ccccc2)s1)C(=O)Nc1ccc2c(c1)C(=O)c1ccccc1C2=O` (stereo unspecified) gave ELG1 genotoxic inactive, FLuc modulator inconclusive, Rab9 prom act inconclusive, SMN2 splice enh 1.3µM and NPC1 prom act inconclusive.
`Cc1nc2cc(NCc3ccccc3O)ccc2n1Cc1ccccc1` gave ELG1 genotoxic inactive, FLuc modulator 24µM, Rab9 prom act inactive and NPC1 prom act inactive.
For Cc1cccc(C(=O)N/N=C/c2ccc(OCC(=O)N3CCCCC3)cc2)c1 the results were ELG1 genotoxic inactive, FLuc modulator 15µM, Rab9 prom act inactive, SMN2 splice enh inactive and NPC1 prom act inactive.
Clc1ccc(/C=N/Nc2ncnc3ccccc23)cc1Cl was read as ELG1 genotoxic inconclusive, FLuc modulator 8.5µM, Rab9 prom act 4µM, SMN2 splice enh inconclusive and NPC1 prom act inconclusive.
CC(C)Oc1ccc(C(=O)Nc2cccc3cccnc23)cc1 was read as ELG1 genotoxic inactive, FLuc modulator 11µM, Rab9 prom act inactive and NPC1 prom act inactive.
`O=C1c2ccccc2-c2nc3ccccc3nc21` gave ELG1 genotoxic 4.47µM, FLuc modulator 15.1µM, Rab9 prom act 2.24µM, SMN2 splice enh 12.6µM and NPC1 prom act 2.82µM.
COc1ccc(N2CCN(c3csc4ccc(Cl)cc4c3=O)CC2)cc1 was read as FLuc modulator inactive.
`CC(C)CNC(=S)NC(=O)c1ccc(F)cc1` gave ELG1 genotoxic inconclusive, FLuc modulator 30.1µM, Rab9 prom act inactive, SMN2 splice enh inconclusive and NPC1 prom act inactive.
Screening Cc1ccc2oc(C(=O)Nc3ccc(S(=O)(=O)Nc4onc(C)c4C)cc3)c(C)c2c1 returned ELG1 genotoxic inconclusive, FLuc modulator 7.57µM, Rab9 prom act inconclusive and NPC1 prom act inactive.
CCN(CC)c1ccc2c(C)c(-c3ccc(N)cc3)c(=O)oc2c1 was read as ELG1 genotoxic inactive, FLuc modulator 24µM, Rab9 prom act inactive, SMN2 splice enh inconclusive and NPC1 prom act inactive.
CCC(=O)c1ccc(OCc2ccccc2)c(OC)c1 was read as ELG1 genotoxic inconclusive, FLuc modulator inconclusive, Rab9 prom act inconclusive, SMN2 splice enh 14µM and NPC1 prom act inconclusive.
Screening C=CCN1C(=O)/C(=C\C(C)=C\c2ccccc2)SC1=S returned ELG1 genotoxic inconclusive, FLuc modulator 8.5µM, Rab9 prom act inactive and NPC1 prom act inactive.
`O=C(Nc1ccc2c(c1)OCCO2)c1ccco1` gave ELG1 genotoxic 3.66µM, FLuc modulator 8.49µM, Rab9 prom act 2.24µM, SMN2 splice enh 10µM and NPC1 prom act 2µM.
`CCOC(=O)c1c(C)oc2nc(C)nc(N3CCN(c4ccc(C(C)=O)cc4)CC3)c12` gave FLuc modulator inactive.
For Cc1ccc(C(=O)NC(=S)NCc2ccco2)cc1 the results were ELG1 genotoxic inactive, FLuc modulator inconclusive, Rab9 prom act inactive, SMN2 splice enh inactive and NPC1 prom act inactive.
For N=c1c(C(=O)NCC2CCCO2)cc2c(=O)n3ccccc3nc2n1CCCO (stereo unspecified) the results were FLuc modulator inactive and SMN2 splice enh inactive.
Cc1cc(C(F)F)n2nc(C(=O)Nc3sc4c(c3C(N)=O)CCC4)nc2n1 was read as ELG1 genotoxic inactive, FLuc modulator 12µM, Rab9 prom act inactive, SMN2 splice enh inactive and NPC1 prom act inactive.
Screening Cc1cc(NC(=O)c2ccccc2-c2ccccc2C(=O)O)no1 returned ELG1 genotoxic inactive, FLuc modulator inactive, Rab9 prom act inactive, SMN2 splice enh inactive and NPC1 prom act inactive.
For Cc1cc2nc(-c3ccc(NC(=O)c4ccccc4F)cc3)oc2cc1C the results were FLuc modulator inactive and SMN2 splice enh inactive.

Screens deposited in PubChem by National Center for Advancing Translational Sciences (NCATS).
